# Activity calls are given as the source filed them. How the source made its calls: active means hit-call score of the fitted dose curve at least 0.9, where 1 is the maximum; inactive means score below 0.9.
# Read-out: Cytochrome P450 7A1 (Homo sapiens) (UniProt P22680)
# Test: LTEA_HepaRG_CYP7A1: Life Technologies and Expression Analysis (LTEA) Assay for Cytochrome P450 7A1 (CYP7A1) using HepaRG (AID 2283496)
# Details: mRNA level, 48 h; actives raise or lower the signal
# Procedure, shortened: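 Gene expression endpoint in human HepaRG liver cells treated for 48 h with test chemicals (up to 100 uM, 0.5% DMSO). Values come from bidirectional concentration-response fitting versus DMSO.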
Compound,outcome,AC50
CCCCC(CC)COC(=O)CCCCCCCC(=O)OCC(CC)CCCC (stereo unspecified),inactive,–
CC(=O)O,inactive,–
CC(C)(O)c1ccc(CNC(=O)c2cccnc2Oc2ccc(F)cc2)cc1,inactive,–
NC1CCCCC1,inactive,–
CC(=O)O[C@]1(C(C)=O)CC[C@H]2[C@@H]3C=C(Cl)C4=CC(=O)[C@@H]5C[C@@H]5[C@]4(C)[C@H]3CC[C@@]21C,–,59 µM (active)
O=C(NS(=O)(=O)/C=C/c1cccs1)c1ccc(F)cc1Br,–,27.9 µM (active)
O=C(O)c1cccnc1,inactive,–
CCCC(=O)O,inactive,–
CC(=O)OCC(COC(C)=O)OC(C)=O,inactive,–
CC(COCC(C)OC(=O)c1ccccc1)OC(=O)c1ccccc1 (stereo unspecified),inactive,–
CC(C)COC(=O)CCCCC(=O)OCC(C)C,inactive,–
CC(C)c1cccc(C(C)C)c1,inactive,–
CCOCCOCCO,inactive,–
CCCCC(CC)COP(=O)(OCC(CC)CCCC)OCC(CC)CCCC (stereo unspecified),inactive,–
CCCCCCCCCCCCCCCCO,–,50 µM (active)
CC(N)=O,inactive,–
CCCCCCC(CCCCCCCCCCC(=O)OCC(COC(C)=O)OC(C)=O)OC(C)=O (stereo unspecified),inactive,–
NC(=Nc1ccccc1)Nc1ccccc1,inactive,–
Cc1cn([C@H]2C=C[C@@H](CO)O2)c(=O)[nH]c1=O,inactive,–
CCCCCCCC(=O)OC,inactive,–
O=C(N[C@@H](c1ccccc1)[C@@H]1CCCCN1)c1cccc(C(F)(F)F)c1Cl,–,21.3 µM (active)
CCN(CC)CCOc1ccc(C(=C(Cl)c2ccccc2)c2ccccc2)cc1,–,13.3 µM (active)

# Read-out: Glutathione S-Transferase (GSTA2), GSTA2 (gene 2939)
# Test: LTEA_HepaRG_GSTA2: Life Technologies and Expression Analysis (LTEA) Assay for Glutathione S-Transferase (GSTA2) using HepaRG (AID 2283497)
# Details: mRNA level, 48 h; actives raise or lower the signal
# Procedure, shortened: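 HepaRG, 48 h dosing, 8-pt half-log CRC from 100 uM, 0.5% DMSO vehicle, n=2; RNA → Fluidigm TaqMan qRT-PCR; GSTA2 vs ACTB/GAPDH/POLR2A; gain/loss fit vs DMSO.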
Compound,outcome,AC50
CCCCC(CC)COC(=O)CCCCCCCC(=O)OCC(CC)CCCC (stereo unspecified),inactive,–
C=CCc1ccc(OC)c(OC)c1,inactive,–
CC(=O)O,inactive,–
CC(C)(O)c1ccc(CNC(=O)c2cccnc2Oc2ccc(F)cc2)cc1,inactive,–
NC1CCCCC1,inactive,–
CC(=O)O[C@]1(C(C)=O)CC[C@H]2[C@@H]3C=C(Cl)C4=CC(=O)[C@@H]5C[C@@H]5[C@]4(C)[C@H]3CC[C@@]21C,–,15.8 µM (active)
O=C(NS(=O)(=O)/C=C/c1cccs1)c1ccc(F)cc1Br,inactive,–
O=C(O)c1cccnc1,inactive,–
O=C(Oc1ccccc1)c1cccc(C(=O)Oc2ccccc2)c1,inactive,–
CCCC(=O)O,inactive,–
COC(=O)CCC(=O)OC,inactive,–
CC(=O)OCC(COC(C)=O)OC(C)=O,inactive,–
O=C1CCCCC1,inactive,–
CC(COCC(C)OC(=O)c1ccccc1)OC(=O)c1ccccc1 (stereo unspecified),inactive,–
CC(C)COC(=O)CCCCC(=O)OCC(C)C,inactive,–
CC(C)c1cccc(C(C)C)c1,inactive,–
C/C=C/c1ccc(OC)cc1,inactive,–
CN(C)CCCN(C)CCCN(C)C,inactive,–
CCOCCOCCO,inactive,–
CCCCC(CC)COP(=O)(OCC(CC)CCCC)OCC(CC)CCCC (stereo unspecified),inactive,–
CCCCCCCCCCCCCCCCO,inactive,–
CC(N)=O,inactive,–
CCCCCCC(CCCCCCCCCCC(=O)OCC(COC(C)=O)OC(C)=O)OC(C)=O (stereo unspecified),inactive,–
NC(=Nc1ccccc1)Nc1ccccc1,inactive,–
Cc1cn([C@H]2C=C[C@@H](CO)O2)c(=O)[nH]c1=O,inactive,–
CCCCCCCC(=O)OC,inactive,–
CCCCC(CC)CO (stereo unspecified),inactive,–
O=C(N[C@@H](c1ccccc1)[C@@H]1CCCCN1)c1cccc(C(F)(F)F)c1Cl,–,76.6 µM (active)
CCN(CC)CCOc1ccc(C(=C(Cl)c2ccccc2)c2ccccc2)cc1,–,78.6 µM (active)
